# Assay results reported in ChEMBL document CHEMBL1201862, “PubChem BioAssay data set” (2004).
# In all, about 400,000 compounds went through this assay and about 1,900 (0.47%) were called active. Not shown: some 14% with an inconclusive outcome. No rule for the calls is given here. The sample as a whole holds a higher share of actives than the screen did.
# Molecular target: Ataxin-2 (Homo sapiens) (UniProt Q99700)
# Test: qHTS for Inhibitors of ATXN expression.
# Format: functional
# Ataxin-2 (Homo sapiens), sequence (Q99700 whole entry): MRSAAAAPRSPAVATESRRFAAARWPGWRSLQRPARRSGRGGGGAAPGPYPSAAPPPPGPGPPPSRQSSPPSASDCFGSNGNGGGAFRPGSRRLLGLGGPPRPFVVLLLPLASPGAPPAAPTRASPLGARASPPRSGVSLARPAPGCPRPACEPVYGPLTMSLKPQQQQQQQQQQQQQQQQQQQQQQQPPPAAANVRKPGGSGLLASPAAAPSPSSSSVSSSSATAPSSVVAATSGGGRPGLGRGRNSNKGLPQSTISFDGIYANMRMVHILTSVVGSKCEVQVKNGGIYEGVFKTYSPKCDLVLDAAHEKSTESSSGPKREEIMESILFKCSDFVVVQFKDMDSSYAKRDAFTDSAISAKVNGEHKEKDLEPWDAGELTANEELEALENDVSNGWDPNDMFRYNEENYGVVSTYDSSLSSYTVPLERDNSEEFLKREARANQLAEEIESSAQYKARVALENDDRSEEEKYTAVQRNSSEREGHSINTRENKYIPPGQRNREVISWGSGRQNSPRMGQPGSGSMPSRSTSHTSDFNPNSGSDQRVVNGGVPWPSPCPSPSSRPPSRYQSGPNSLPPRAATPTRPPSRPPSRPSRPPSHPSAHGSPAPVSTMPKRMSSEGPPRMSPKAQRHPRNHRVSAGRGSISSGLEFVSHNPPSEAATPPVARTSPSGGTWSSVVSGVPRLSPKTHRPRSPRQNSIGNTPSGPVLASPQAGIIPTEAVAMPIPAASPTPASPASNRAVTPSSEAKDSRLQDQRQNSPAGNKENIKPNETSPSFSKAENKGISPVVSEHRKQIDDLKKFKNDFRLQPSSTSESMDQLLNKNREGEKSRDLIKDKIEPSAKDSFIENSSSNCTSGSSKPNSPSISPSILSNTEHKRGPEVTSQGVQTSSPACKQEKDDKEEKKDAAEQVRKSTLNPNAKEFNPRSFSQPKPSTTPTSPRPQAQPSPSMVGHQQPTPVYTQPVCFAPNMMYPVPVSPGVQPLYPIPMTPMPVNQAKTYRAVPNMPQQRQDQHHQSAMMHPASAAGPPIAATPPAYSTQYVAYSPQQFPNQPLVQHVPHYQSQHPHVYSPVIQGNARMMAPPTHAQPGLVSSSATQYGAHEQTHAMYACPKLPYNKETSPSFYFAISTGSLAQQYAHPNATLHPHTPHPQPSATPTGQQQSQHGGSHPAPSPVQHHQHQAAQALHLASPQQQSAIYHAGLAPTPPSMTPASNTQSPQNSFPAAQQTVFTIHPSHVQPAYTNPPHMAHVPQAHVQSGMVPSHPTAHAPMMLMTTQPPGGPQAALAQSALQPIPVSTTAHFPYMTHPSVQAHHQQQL
row,SMILES,Potency
1,COC(=O)C1=C(c2cccc(OCc3ccccc3)c2)C[C@@H]2CC[C@H]1N2C(=O)NC1CCN(Cc2ccccc2)CC1,22.4 µM (active)
2,COc1cccc(C(c2nnnn2Cc2ccccc2)N2CCC3(CC2)C(=O)NCN3c2ccccc2)c1OC (stereo not drawn),39.8 µM (active)
3,COCCCn1c(N)c(C(=O)OC(C)COC)c2nc3ccccc3nc21 (stereo not drawn),inactive
4,CN1CCN(c2ccc([N+](=O)[O-])c3no[n+]([O-])c23)CC1,7.08 µM (active)
5,C=CC[N+]1(C)C2CCC1CC(O)C2 (stereo not drawn),inactive
6,NS(=O)(=O)c1ccc(NC=C2C(=O)N(C3CCCCC3)C(=O)N(C3CCCCC3)C2=O)cc1,39.8 µM (active)
7,CCCCCCCCN1C(=O)[C@H](CC(=O)NCCc2ccccc2OC)C[C@@]2(C(=O)OC)CCCCC=C12,25.1 µM (active)
8,CCCCN1C(=O)/C(=C/NNC(=O)c2ccncc2)C(=O)NC1=S,inactive
9,COP(=O)(OC)c1nc(-c2ccc([N+](=O)[O-])cc2)oc1N1CCCCC1,inactive
10,CC[n+]1c(C=CN(C)c2ccccc2)sc2ccc(Cl)cc21,17.8 µM (active)
11,Clc1ccc2c(c1)C(OC1CN3CCC1CC3)c1ccccc1CS2 (stereo not drawn),28.2 µM (active)
12,COc1ccc(OC)c(CN2CCN(C(=O)Cc3ccccc3)CC2)c1,inactive
13,ClCCN(CCCl)c1ccc(-n2cnc3c(Cl)ncnc32)cc1,35.5 µM (active)
14,CCCCn1nnnc1C(c1cccs1)N1CCC2(CC1)C(=O)NCN2c1ccccc1 (stereo not drawn),31.6 µM (active)
15,Cc1nc2ccc(N3CCN(C)CC3)cc2nc1C,inactive
16,C[C@@H]1O[C@H](O[C@@H]2CC[C@@]3(C=O)[C@H]4CC[C@@]5(C)[C@@H](C6=CC(=O)OC6)CC[C@@]5(O)[C@@H]4CC[C@]3(O)C2)C[C@H](O)[C@@H]1O,3.55 µM (active)
17,CCCCn1c(NC(=O)c2ccco2)c(C(=O)OCC)c2nc3ccccc3nc21,inactive
18,COc1cccc(-n2c(/C=C/c3ccc(O)c(O)c3)nc3ccccc3c2=O)c1,inactive
19,O=C(NCC1=C(c2ccc3ccccc3c2)C[C@@H]2CC[C@H]1N2Cc1ccco1)c1ccc([N+](=O)[O-])cc1,31.6 µM (active)
20,CN(C)CC(C(=O)Cc1ccccc1)c1ccccc1 (stereo not drawn),25.1 µM (active)
21,CC1(C)OC(c2ccccc2)=C/C(=C/C=C2C(=O)NC(=S)NC2=O)O1,inactive
22,Cc1cc([N+](=O)[O-])c2ccccc2[n+]1[O-],31.6 µM (active)

row,SMILES,Potency
1,CN1CCc2cc3c(cc2[C@@H]1O)OCO3,inactive
2,Ic1ccccc1CNC1C2CCN(CC2)C1C(c1ccccc1)c1ccccc1 (stereo not drawn),15.8 µM (active)
3,COCCOC(=O)c1c(N)n(Cc2ccco2)c2nc3ccccc3nc12,inactive
4,COc1ccc(-c2nc(CN3C(=O)CN=C(c4ccccc4)c4cc(Cl)ccc43)c(C)o2)cc1,35.5 µM (active)
5,CN1C(=O)/C(=C/c2cccn2-c2ccc3ccccc3c2)C(=O)NC1=S,39.8 µM (active)
6,COc1ccc(CN2Cc3cnnn3-c3ccccc3C2C#N)cc1 (stereo not drawn),12.6 µM (active)
7,Nc1c(C(=O)NCc2ccco2)c2nc3ccccc3nc2n1Cc1ccccc1,inactive
8,O=[N+]([O-])c1ccc(N2CCOCC2)c2cccnc12,inactive
9,COc1ccc2cc1Oc1ccc(cc1)C[C@H]1c3cc(c(OC)cc3CCN1C)Oc1c(O)c(OC)cc3c1[C@H](C2)N(C)CC3,20 µM (active)
10,Cc1oc(-c2ccccc2Cl)nc1CN1C(=O)CN=C(c2ccccc2)c2cc(Cl)ccc21,44.7 µM (active)
11,CC(C)Sc1nc2[nH]cnc(N)c-2n1,inactive
12,Cc1cc(C)cc(N2C(=O)NC(=O)/C(=C/c3cccn3-c3ccc(Cl)cc3)C2=O)c1,39.8 µM (active)
13,O=C1NCN(c2ccccc2)C12CCN(C(c1cccs1)c1nnnn1Cc1ccccc1)CC2 (stereo not drawn),39.8 µM (active)
14,CC[C@@H]1CN2CCc3cc(OC)c(OC)cc3[C@H]2C[C@@H]1C[C@H]1NCCc2cc(OC)c(OC)cc21,0.316 µM (active)
15,CC(C)CCNC(=O)c1c(N)n(CC2CCCO2)c2nc3ccccc3nc12 (stereo not drawn),inactive
16,COc1ccc(-n2nnnc2C(c2ccnc3ccccc23)N2CCC3(CC2)C(=O)NCN3c2ccccc2)cc1 (stereo not drawn),39.8 µM (active)
17,CCC(Nc1ccccc1N)=C1C(=O)NC(=O)NC1=O,inactive
18,O=[N+]([O-])/C=C/c1c(Cl)cccc1Cl,4.74 µM (active)
19,CCC1C(=O)OCC1Cc1cncn1C (stereo not drawn),inactive
20,Cc1cccc(C)c1-n1nnnc1C(c1ccnc2ccccc12)N1CCC2(CC1)C(=O)NCN2c1ccccc1 (stereo not drawn),39.8 µM (active)
21,O=C(c1ccccc1)C(CN1CCCC1)c1ccccc1 (stereo not drawn),25.1 µM (active)
22,CCOC(=O)c1c(N)n(Cc2ccco2)c2nc3ccccc3nc12,inactive

row,SMILES,Potency
1,CC[C@H](C)/C=C(C)/C=C/C1=CC2=C(Cl)C(=O)[C@](C)(OC(C)=O)C(=O)C2=CO1,28.2 µM (active)
2,Cc1ccc(CN2CCCC(C(=O)c3cccc(C(F)(F)F)c3)C2)o1 (stereo not drawn),inactive
3,O=C1NCN(c2ccccc2)C12CCN(C(c1cccc3ccccc13)c1nnnn1Cc1ccccc1)CC2 (stereo not drawn),39.8 µM (active)
4,O=c1cc(C(F)(F)F)c2cc3c4c(c2o1)CCCN4CCC3,inactive
5,CN(C)C(=O)Oc1ccc2nnc3ccnn3c2c1,inactive
6,CCOc1ccc(N/C=C2/C(=O)NC(=S)N(Cc3ccccc3)C2=O)cc1,inactive
7,O=[N+]([O-])c1ccc(Sc2nc3ccccc3o2)c([N+](=O)[O-])c1,25.1 µM (active)
8,C/C(NCc1cccnc1)=C1/C(=O)NC(=O)N(c2ccc(Cl)cc2)C1=O,inactive
9,C[C@@]12CC[C@H](O)C[C@@H]1CC[C@H]1[C@H]2CC[C@@]2(C)[C@@H](C3=CC(=O)OC3)CC[C@]12O,0.708 µM (active)
10,COP(=O)(OC)c1nc(-c2cccc3ccccc23)oc1N1CCCCC1,inactive
11,O=C1NC(=S)N(c2ccccc2F)C(=O)/C1=C\c1cccs1,31.6 µM (active)
12,N=C(N)N/N=C/c1cn(-c2ccccc2)nc1-c1cccs1,11.2 µM (active)
13,O=C(CCN1CCN(c2ccccc2)CC1)c1ccc(Br)cc1,39.8 µM (active)
14,CN(C)c1ccc(/C=C/C=C2/C(=O)NC(=O)N(c3ccccc3)C2=O)cc1,15 µM (active)
15,N#CC1=C(N)Oc2c(c(=O)oc3ccccc23)C1c1ccc([N+](=O)[O-])o1 (stereo not drawn),inactive
16,Cc1cccc(C)c1-n1nnnc1C(c1cccs1)N1CCC(n2c(O)nc3ccccc32)CC1 (stereo not drawn),20 µM (active)
17,COc1ccc(S(=O)(=O)Nc2ccccc2OC)cc1NN=C1C(=O)NC(=S)NC1=O,39.8 µM (active)
18,CCn1nc(/C=C/c2ccccc2)nc2c(=O)n(C)c(=O)nc1-2,10.6 µM (active)
19,Nc1c2c(nc3ccccc13)CCN(Cc1ccccc1)C2,inactive
20,COc1ccc(OCC(=O)N2CCN(C/C=C/c3ccccc3)CC2)cc1,inactive
21,CCN(CCCl)c1cc(CN(C)C)cc(NC(=O)c2ccc(C(=O)Nc3cc(CN(C)C)cc(N(CC)CCCl)c3)cc2)c1,20 µM (active)
22,Cc1ccc(N/N=C/C=C/c2ccco2)cc1,inactive

row,SMILES,Potency
1,CCC1(O)C(=O)OCc2c1cc1n(c2=O)Cc2cc3cc(O)ccc3nc2-1 (stereo not drawn),inactive
2,O=C(Nc1cccc2ncccc12)c1ccccc1Cl,inactive
3,CCOc1c(Cl)cc(CNCCc2c[nH]c3ccccc23)cc1OC,20 µM (active)
4,O=C(Nc1cccc(C(F)(F)F)c1)C1CCCN1S(=O)(=O)c1cccc2nsnc12 (stereo not drawn),22.4 µM (active)
5,COc1ccc2[nH]c(C)c(CCNCc3cn(C)c4ccccc34)c2c1,17.8 µM (active)
6,COc1ccc(-c2c/c(=N\CCC(=O)O)c3cc(C)ccc3o2)cc1,inactive
7,Nc1ccc2c(c1)Cc1cc([N+](=O)[O-])ccc1-2,inactive
8,CC[C@@H]1CN2CCc3cc(OC)c(OC)cc3[C@H]2C[C@@H]1C[C@@H]1NCCc2cc(O)c(OC)cc21,0.0631 µM (active)
9,Cc1cccc(N2C(=O)NC(=O)/C(=C/c3cc4c(cc3[N+](=O)[O-])OCO4)C2=O)c1,inactive
10,CCCCn1c(NC(=O)c2ccc(Br)o2)c(C(=O)OCC)c2nc3ccccc3nc21,inactive
11,COCCCNC(=O)c1c(NC(=O)c2ccccc2Cl)n(Cc2ccccc2)c2nc3ccccc3nc12,inactive
12,C#CCN1C(=O)S/C(=C\c2ccc(N3CCOCC3)cc2C)C1=O,inactive
13,CC[C@@]1(O)C(=O)OCc2c1cc1n(c2=O)Cc2cc3c(NC(=O)CN)cccc3nc2-1,inactive
14,CCOc1ccc(NS(=O)(=O)c2ccc(Cl)c(NN=C3C(=O)NC(=S)NC3=O)c2)cc1Br,28.2 µM (active)
15,Cc1c(CC(=O)N2C[C@H]3C[C@@H](C2)c2cccc(=O)n2C3)c(=O)oc2c(C)c(O)ccc12,inactive
16,CCN(C(=O)COC(=O)c1cn(C)c2ccccc12)c1ccc(F)cc1,inactive
17,CCCCn1c(N)c(C(=O)NCCN2CCOCC2)c2nc3ccccc3nc21,inactive
18,CCCC[C@@H](C)C[C@@H](C)C(=O)N(C)[C@@H](CC(C)C)C(=O)N[C@H](C(=O)N(C)[C@H](C(=O)N1C[C@@H](O)C[C@H]1C(=O)N1C(=O)C=C[C@@H]1C)C(C)C)C(C)OC(C)=O (stereo partly drawn),10 µM (active)
19,COc1ccc(Br)cc1CNCCc1cccc(Cl)c1,inactive
20,N=C(N)N/N=C/c1ccc(N2CCOCC2)cc1,inactive
21,COc1ccc(NC(=O)c2cccn(Cc3ccc(Cl)cc3)c2=O)c(OC)c1,inactive
22,CCOC(=O)[C@]12Cc3ccccc3[C@H]1N(C(C)C)C(=O)c1cc(OC)ccc12,17.8 µM (active)
